Screening data: PubChem, National Center for Advancing Translational Sciences (NCATS)
Sampled rows, rich in hits. Any-hit rate of the full collection: about 4%.
HEK293 cAMP cs: qHTS Assay for Agonists of the Thyroid Stimulating Hormone Receptor: Activators of Intracellular cAMP Concentrations in Parental HEK 293; AID 938, 2007; parental HEK293 CNG cAMP sensor, membrane potential fluorescence; 73,000 tested, 2.5% active; Potency, µM (titrated, usually from 57.1 µM), inactives show at the highest dose activation, hits mostly activators; active means well fitted activation curve with a large enough effect; inconclusive means small, poorly fitted or top-dose-only effect; inactive means no such curve, though single readings can be large or run the other way; further: % of control where 0% means no effect; nearly all actives have a fitted effect of over 55% in size
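Counterscreen for endogenous-receptor signalling: CNG-channel HEK 293 cells report cAMP rise by membrane depolarization. After 60 min dye equilibration with 100 uM RO 20-1724, compounds incubated 30 min before bottom-read fluorescence at 590 nm.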
TSHR agonist: qHTS Assay for Agonists of the Thyroid Stimulating Hormone Receptor | Thyrotropin receptor (Homo sapiens), P16473 | HEK293-CNG-TSHR cells (CNG channel as cAMP sensor), membrane potential dye, cAMP | Potency, µM (top dose mostly 57.1 µM), without a hit: at the highest dose activation, actives largely listed as activators | 73,000 tested, 0.48% active; active means well fitted activation curve with a large enough effect in the main read-out, with a control signal flat, not every such curve was filed as active; inconclusive means small, poorly fitted or top-dose-only effect, or a change in a side signal; inactive means no such curve, though single readings can be large or run the other way; % of control where 0% means no effect;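 further: the control signal comes from parental cells without the receptor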
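HEK 293 cells stably expressing TSHR and a cAMP-gated CNG channel; parental CNG-only cells as counterscreen. Cells preloaded 60 min with membrane potential dye plus 100 uM RO 20-1724, then compound 30 min; fluorescence read at 590 nm.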
GBA mod: Glucocerebrosidase. purified enzyme, resorufin glucoside fluorescence (screen aimed at inhibitors), 20 min. Potency, µM. 48,000 tested, 1.1% active; in the data active means potency below about 15 µM; inconclusive means mostly about 16 µM to 33 µM;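 further: the screen sought inhibitors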
Target sequence (P04062 whole entry, looked up): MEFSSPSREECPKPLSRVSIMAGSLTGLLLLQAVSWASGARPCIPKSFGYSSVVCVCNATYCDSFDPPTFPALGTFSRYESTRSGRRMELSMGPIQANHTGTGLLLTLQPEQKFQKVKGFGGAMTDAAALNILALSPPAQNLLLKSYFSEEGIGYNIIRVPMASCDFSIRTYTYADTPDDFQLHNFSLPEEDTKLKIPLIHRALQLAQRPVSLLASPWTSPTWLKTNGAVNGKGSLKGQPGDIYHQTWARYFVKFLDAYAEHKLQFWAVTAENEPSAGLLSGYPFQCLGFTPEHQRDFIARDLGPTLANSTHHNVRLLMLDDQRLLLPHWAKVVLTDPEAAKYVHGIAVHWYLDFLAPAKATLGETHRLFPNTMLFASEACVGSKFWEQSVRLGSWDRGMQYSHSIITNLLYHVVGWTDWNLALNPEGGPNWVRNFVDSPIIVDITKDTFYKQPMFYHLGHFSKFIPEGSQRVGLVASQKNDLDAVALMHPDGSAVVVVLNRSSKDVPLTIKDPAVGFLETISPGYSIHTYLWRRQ
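Compounds titrated against 0.2 nM normal enzyme, 30 uM resorufin beta-D-glucopyranoside substrate, citrate/phosphate buffer with taurocholate and tween-20, pH 5.9. Reaction ran 20 min at room temperature; fluorescence (Ex 548/Em 600) gave AC50.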
PK Bst: Pyruvate Kinase; purified pyruvate kinase, luminescence ATP production; ribose 5-phosphate activator present at AC10; Potency, µM; 51,000 tested, 1.2% active; AID 361, 2006; in the data active means potency below about 11 µM; inconclusive means mostly about 12 µM to 25 µM;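 the screen sought inhibitors and activators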;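 further: scaled between full activation by ribose 5 phosphate and full inhibition by luteolin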
The depositor's hits bear a star; [ ] = dose if it differs, or a comment. Potency means the concentration at half of the fitted maximal effect.

What do the screens show for `COc1cc(NC(=O)c2cc3c(C)nc4ccccc4c3o2)cc(OC)c1OC`?
HEK293 cAMP cs: -6.0%; TSHR agonist: -3.8%

How did COc1ccc(-c2csc3c2[N+]2=CCC=C2C3=O)cc1 do in these assays?
HEK293 cAMP cs: 20.6%[11.4 µM]; TSHR agonist: 1.9%[11.4 µM]

Results for CCOc1ccc(Nc2nc(NCCN3CCOCC3)nc(OC)n2)cc1 ?
HEK293 cAMP cs: -5.3%; TSHR agonist: -2.2%; GBA mod: inconclusive; PK Bst: 6.31*

Results for N#CC1=C(N)C(C#N)(C#N)[C@H](c2c(F)cccc2F)[C@H]2CC3(CC=C12)OCCO3 ?
HEK293 cAMP cs: 10.7%; TSHR agonist: 2.1%; GBA mod: 13.6*; PK Bst: >57

What do the screens show for `CCOC(=O)N1CCN(C2OC(=O)c3ccccc32)CC1` (stereo unspecified)?
PK Bst: >25.6

What do the screens show for `CC1(C)[C@@H]2CC[C@]1(CC(=O)O)[C@H](Cl)C2`?
HEK293 cAMP cs: -9.9%[11.4 µM]; TSHR agonist: 5.7%[11.4 µM]

Results for COC(=O)[C@@]1(Cc2ccccc2)[C@H]2c3cc(C(=O)N(C)C)n(Cc4c(CO)[nH]cc(C)c4=O)c3C[C@H]2CN1C(=O)c1ccccc1 ?
HEK293 cAMP cs: 20.4%; TSHR agonist: 0.3%

What do the screens show for `CSc1ncnc2c1ncn2[C@@H]1O[C@@H](CO)[C@H](O)O[C@@H]1O`?
HEK293 cAMP cs: -5.7%[11.4 µM]; TSHR agonist: 10.3%[11.4 µM]

How did CCN1CCCC1CNC(=O)c1ccc(Cc2nc3ccccc3[nH]2)cc1 (stereo unspecified) do in these assays?
HEK293 cAMP cs: -6.4%; TSHR agonist: -2.0%

What do the screens show for `COc1ccc2nc(SCC(=O)Nc3ccc(S(=O)(=O)N4CCCC4)cc3)c(C#N)cc2c1`?
HEK293 cAMP cs: 3.16µM*; TSHR agonist: inconclusive; GBA mod: >76.9; PK Bst: >57

How did CCOC(=O)C1CCN(c2nc3ccccc3nc2C(C#N)C(=O)OCCOC)CC1 (stereo unspecified) do in these assays?
PK Bst: 2.28*

What do the screens show for `O=C(CSc1nnc(Cc2cccs2)n1C1CCCCC1)N1CCCc2ccccc21`?
HEK293 cAMP cs: 12.6µM*; TSHR agonist: inconclusive; PK Bst: >57

How did CC(C)=CCC/C(C)=C/COc1c2ccoc2cc2oc(=O)ccc12 do in these assays?
HEK293 cAMP cs: 12.6µM*; TSHR agonist: inconclusive

What do the screens show for `Cc1cccc2cc3ccc4ccccc4c3cc12`?
HEK293 cAMP cs: -4.0%[11.4 µM]; TSHR agonist: 9.6%[11.4 µM]

Results for CC(C)CC(c1nnnn1C(C)(C)C)N1CCN(C2CCCC2)CC1 (stereo unspecified) ?
HEK293 cAMP cs: 12.6µM*; TSHR agonist: inconclusive; GBA mod: >76.9; PK Bst: >57

Results for O=c1cc(CN2CCOCC2)c2c(ccc3ccccc32)o1 ?
HEK293 cAMP cs: inconclusive; TSHR agonist: inconclusive; GBA mod: >76.9; PK Bst: >11.4

What do the screens show for `COCCOC(=O)c1[nH]c2c(c1C)C(=O)CC(c1ccco1)C2` (stereo unspecified)?
HEK293 cAMP cs: 2.2%; TSHR agonist: -7.0%

What do the screens show for `CCOC(=O)Cn1c(CN2CC(C)OC(C)C2)nc2c1c(=O)n(C)c(=O)n2C` (stereo unspecified)?
HEK293 cAMP cs: 26.0%; TSHR agonist: 3.98µM*

How did CCCCOc1[nH]c2nc(-c3ccco3)n(Cc3ccco3)c(=N)c2c1C#N do in these assays?
HEK293 cAMP cs: 3.4%; TSHR agonist: 5.7%; GBA mod: >76.9; PK Bst: 10.9*

Results for Cn1c(=O)c2c(nc(CN3CCc4ccccc4C3)n2CCc2ccccc2)n(C)c1=O ?
HEK293 cAMP cs: 5.01µM*; TSHR agonist: inconclusive; GBA mod: >76.9; PK Bst: >57

Results for COc1ccc2nc(NC(=O)C3CCN(S(=O)(=O)c4cccc5nsnc45)CC3)sc2c1 ?
HEK293 cAMP cs: -12.3%; TSHR agonist: 20.4%; GBA mod: >76.9; PK Bst: 2.98*

What do the screens show for `Brc1ccc(C2Nc3cccc4cccc(c34)N2)o1`?
HEK293 cAMP cs: -4.1%; TSHR agonist: -16.9%

What do the screens show for `N=c1n(CCN2CCOCC2)c2ccccc2n1CC(O)COc1ccccc1` (stereo unspecified)?
HEK293 cAMP cs: inconclusive; TSHR agonist: inconclusive; GBA mod: inactive; PK Bst: >57

Results for CCOC(=O)c1cc2sccc2n1CC(=O)N1CCCc2ccccc21 ?
HEK293 cAMP cs: inconclusive; TSHR agonist: inconclusive; GBA mod: >76.9; PK Bst: >11.4

What do the screens show for `O=C(Nc1ccc(Cl)cc1C(=O)Nc1ccc(Br)cn1)c1ccco1`?
HEK293 cAMP cs: 20µM*; TSHR agonist: inconclusive; GBA mod: >76.9; PK Bst: >57

How did NC(N)=N[C@H](CC(=O)O)c1ccccc1 do in these assays?
HEK293 cAMP cs: 1.8%[11.4 µM]; TSHR agonist: -6.2%[11.4 µM]

Results for CCOC(=O)c1cnc(-n2nc(C)cc2C)nc1NC(C)c1ccccc1 (stereo unspecified) ?
HEK293 cAMP cs: 25.1µM*; TSHR agonist: inconclusive; GBA mod: >76.9; PK Bst: >57

How did N=c1c2c(-c3ccccc3)c(-c3ccccc3)oc2ncn1CCN1CCOCC1 do in these assays?
HEK293 cAMP cs: 15.3%; TSHR agonist: 11.2%; GBA mod: >76.9; PK Bst: >57

Results for C/C(=N\O)c1cccc[n+]1Cc1ccccc1 ?
HEK293 cAMP cs: -5.2%[11.4 µM]; TSHR agonist: 4.3%[11.4 µM]

How did O=C(O)c1cccc(SSc2cccc(C(=O)O)c2)c1 do in these assays?
HEK293 cAMP cs: 10.1%[11.4 µM]; TSHR agonist: -3.9%[11.4 µM]

Results for CN(C)c1ccc2c(c1)OC(N)=C(C#N)C2c1cccc(F)c1 (stereo unspecified) ?
HEK293 cAMP cs: 31.6µM*; TSHR agonist: inconclusive

How did Nc1nc(Cl)cc(NCCO)n1 do in these assays?
HEK293 cAMP cs: -2.3%[11.4 µM]; TSHR agonist: -0.8%[11.4 µM]

Results for Cc1cc(C(=O)Cn2nnc3ccccc3c2=O)c(C)n1Cc1cccs1 ?
HEK293 cAMP cs: inconclusive; TSHR agonist: inconclusive; GBA mod: >76.9; PK Bst: 5.69*

What do the screens show for `c1ccc([C@H](c2cccc3c2ccc2ccccc23)[C@H](c2ccccc2)c2cccc3c2ccc2ccccc23)cc1`?
HEK293 cAMP cs: -1.9%[11.4 µM]; TSHR agonist: -3.5%[11.4 µM]

What do the screens show for `CCOC(=O)CSc1nnc(-c2ccco2)n1-c1ccccc1`?
HEK293 cAMP cs: 29.0%; TSHR agonist: 6.2%; GBA mod: >76.9; PK Bst: >57

What do the screens show for `Cc1cc(C(=O)CSc2nnc(-c3cccc(F)c3)n2N)c(C)n1Cc1ccc2c(c1)OCO2`?
HEK293 cAMP cs: 10µM*; TSHR agonist: inconclusive; GBA mod: >15.4; PK Bst: >57

What do the screens show for `CCCCn1c(=N)n(CC(O)COc2ccccc2)c2ccccc21` (stereo unspecified)?
HEK293 cAMP cs: 1.26µM*; TSHR agonist: inconclusive; GBA mod: inconclusive; PK Bst: >57

Results for Cc1ccc(-c2cc3nc(C)cc(NCc4ccco4)n3n2)cc1 ?
HEK293 cAMP cs: 11.7%; TSHR agonist: 5.3%; GBA mod: >76.9; PK Bst: 6.48*
